Our source for the binding signal values is publication PMC5836133, “The intracellular immune receptor Rx1 regulates the DNA-binding activity of a Golden2-like transcription factor”.

The full ranking holds about 16,000 sequences; the median of “e-score” is about -0.044, and the highest 2% start at about 0.38. This is one part of a sample in which the highest values are shown more often than they occur.

The target in the assay is T1, GST-NbGlk1(82-244) (Nicotiana benthamiana).
T1 chain: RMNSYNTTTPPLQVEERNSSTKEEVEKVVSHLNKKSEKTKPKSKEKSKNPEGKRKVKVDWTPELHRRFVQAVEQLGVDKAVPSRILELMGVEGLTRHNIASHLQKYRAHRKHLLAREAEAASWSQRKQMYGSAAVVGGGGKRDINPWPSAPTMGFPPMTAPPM
Description: protein-binding microarray; NbGlk1 is a Golden2-like transcription factor of Nicotiana benthamiana; high values mean tight binding. The following applies: protein: recombinant; tags: GST (pTH6838); dsDNA, one strand shown.
Turning to AATCCGGT, the binding signal worked out at 0.393 ± 0.0261 E-score.
Take ATATTCAA: the binding signal is 0.213 ± 0.11 E-score.
With ATATTGTG, the binding signal was determined as 0.235 ± 0.0938 E-score.
The result for ACGATTTC reads 0.411 ± 0.0236 E-score; that for ATCATATC, 0.329 ± 0.0297 E-score; that for ATTACATA, 0.267 ± 0.0926 E-score.
For ATATTGCG the value was 0.328 ± 0.0285 E-score; for ACGCGATA, 0.252 ± 0.00347 E-score.
For AGGAATCC the value was 0.422 ± 0.0123 E-score; for CAGATATG, 0.393 ± 0.0499 E-score; for ATCTTGGG, 0.216 ± 0.0663 E-score.
On to ATAATCGA, for which the binding signal turned out to be 0.216 ± 0.00243 E-score.
For AAAATTCC the value was 0.201 ± 0.0158 E-score.
The result for CAGATACC reads 0.318 ± 0.0659 E-score; that for AGATTTAT, 0.261 ± 0.0998 E-score.
Consider AATATTTA, for which the binding signal stood at 0.216 ± 0.021 E-score.
Regarding ACGAAATC, the binding signal was 0.477 ± 0.0103 E-score.
For ATCTGGAC, the binding signal was determined as 0.346 ± 0.0997 E-score.
The result for AATCTTAG reads 0.393 ± 0.0231 E-score; that for ATCGTCTA, 0.208 ± 0.048 E-score; that for ATCCTGCA, 0.261 ± 0.126 E-score.
AATCAAGT: the binding signal was found to be 0.233 ± 0.1 E-score.
With ACCAAAAT, the binding signal was determined as 0.245 ± 0.0514 E-score.
For ATTTGTAG the value was 0.21 ± 0.125 E-score; for AATCCGTG, 0.322 ± 0.0593 E-score.
The result for AAAACTTA reads 0.223 ± 0.0511 E-score; that for AATCATCT, 0.205 ± 0.0194 E-score; that for ATTGCGTC, 0.2709 ± 0.000439 E-score.
The result for AAAATCCA reads 0.454 ± 0.016 E-score; that for ATCAGATC, 0.35 ± 0.0204 E-score.
As to ATAATATC, the binding signal stood at 0.347 ± 0.0287 E-score.
For AATATATT the value was 0.285 ± 0.0974 E-score; for CAGATCTG, 0.38 ± 0.0481 E-score; for AATCCCAA, 0.367 ± 0.00919 E-score.
AAATCGTG: the binding signal is 0.365 ± 0.0286 E-score.
The result for AAAATCCT reads 0.433 ± 0.0284 E-score.
The result for AGATATCC reads 0.47954 ± 0.00034 E-score.
Take ATTTCGTC: the binding signal is 0.303 ± 0.0104 E-score.
Turning to AAATTGCG, the binding signal was determined as 0.262 ± 0.0556 E-score.
As for CACATATC, the binding signal was 0.207 ± 0.0307 E-score.
For AGAGAATC, the binding signal was 0.4789 ± 0.00191 E-score.
The result for AATCCGCT reads 0.388 ± 0.0352 E-score; that for AGATCTTA, 0.347 ± 0.0143 E-score; that for AGGATTCG, 0.352 ± 0.0252 E-score.
For CAGATCCC the value was 0.266 ± 0.0242 E-score.
The result for AATGAATC reads 0.262 ± 0.0542 E-score; that for AATCCACT, 0.364 ± 0.0439 E-score; that for ATTCTCCG, 0.338 ± 0.0548 E-score.
With ATCCGGTA, the binding signal turned out to be 0.286 ± 0.0898 E-score.
For AATCTTTG the value was 0.378 ± 0.0158 E-score; for AATATATG, 0.252 ± 0.0059 E-score.
The result for ATCGCGAA reads 0.323 ± 0.0256 E-score; that for AGATCTAC, 0.347 ± 0.0432 E-score; that for AGATCTCG, 0.431 ± 0.0229 E-score.
AAGATCGT: the binding signal was found to be 0.291 ± 0.0157 E-score.
For AATATTGG the value was 0.202 ± 0.105 E-score; for AATCTTGA, 0.3773 ± 0.0026 E-score; for AATCTTGG, 0.386 ± 0.0186 E-score.
Turning to AGAATCCA, the binding signal was found to be 0.456 ± 0.0261 E-score.
The result for AGATCGCC reads 0.353 ± 0.0264 E-score.
The result for ATTTCTAC reads 0.285 ± 0.0555 E-score.
Regarding AAATCATT, the binding signal is 0.223 ± 0.00449 E-score.
The result for ATCTCATG reads 0.3181 ± 0.000641 E-score; that for CAGATTCA, 0.293 ± 0.0151 E-score; that for AAAATAAA, 0.218 ± 0.15 E-score.
Turning to ATTCTTAA, the binding signal came out at 0.276 ± 0.0327 E-score.
As to AATCAGAA, the binding signal was determined as 0.333 ± 0.0384 E-score.
The result for ATGTAATC reads 0.462 ± 0.0104 E-score.
For ATCAGATA the value was 0.311 ± 0.0291 E-score; for AAATCGTC, 0.354 ± 0.0288 E-score; for ATATCCAG, 0.3945 ± 0.00384 E-score.
The result for AAAAAATT reads 0.204 ± 0.0566 E-score; that for ATCCCGAT, 0.294 ± 0.0618 E-score; that for ATATTACA, 0.281 ± 0.0562 E-score.
In the case of AAAAGAAT, the binding signal was 0.267 ± 0.0274 E-score.
For the sequence AATAGATC, the binding signal came out at 0.247 ± 0.0558 E-score.
For AGATTGTC the value was 0.3936 ± 0.00333 E-score; for ACACAAAT, 0.204 ± 0.00827 E-score.
The result for AATCTTCG reads 0.404 ± 0.0151 E-score; that for AAAATCAC, 0.36 ± 0.0307 E-score; that for CAATCTCA, 0.329 ± 0.0291 E-score.
On to AGATTTTG, for which the binding signal worked out at 0.4649 ± 0.003 E-score.
With AATCAATA, the binding signal worked out at 0.274 ± 0.0307 E-score.
For the sequence ACGATTTG, the binding signal was found to be 0.264 ± 0.0306 E-score.
As to AGAGATAC, the binding signal was found to be 0.222 ± 0.0223 E-score.
The result for AATCCAGC reads 0.364 ± 0.00724 E-score; that for AATCACGG, 0.256 ± 0.0042 E-score; that for ATCATGAA, 0.215 ± 0.0159 E-score.
The result for ACGATACG reads 0.207 ± 0.012 E-score; that for AATCTGCC, 0.34 ± 0.133 E-score.
For ATAAGATA the value was 0.301 ± 0.0184 E-score; for ATTGTGTC, 0.225 ± 0.0437 E-score.
For ACAAATAT, the binding signal worked out at 0.313 ± 0.0317 E-score.
For CAATCCAG, the binding signal amounted to 0.291 ± 0.00762 E-score.
The result for AAAAAATC reads 0.439 ± 0.0166 E-score.
For ACGGATAT the value was 0.381 ± 0.03 E-score; for ATCTATAG, 0.288 ± 0.0139 E-score.
Take ACGGATTA: the binding signal stood at 0.312 ± 0.00583 E-score.
For ATCCTCCA the value was 0.285 ± 0.089 E-score.
As for AATCCGAA, the binding signal was found to be 0.406 ± 0.0054 E-score.
ACGAAAAT: the binding signal was determined as 0.272 ± 0.0271 E-score.
Regarding ATTCTGCA, the binding signal came to 0.266 ± 0.0788 E-score.
For AGATTGCT the value was 0.426 ± 0.00629 E-score.
Regarding AGATCGTA, the binding signal worked out at 0.283 ± 0.0295 E-score.
On to ATCTTTTC, for which the binding signal was found to be 0.289 ± 0.0307 E-score.
The result for ATTGCAGA reads 0.253 ± 0.0406 E-score.
For ATATTCCG the value was 0.36 ± 0.00732 E-score; for CAAATCTG, 0.43 ± 0.00733 E-score; for ATTCCCCC, 0.37 ± 0.0231 E-score.
For AAAGATCC the value was 0.292 ± 0.0246 E-score.
Regarding AAAATATC, the binding signal was 0.406 ± 0.00752 E-score.
As to AGAATATA, the binding signal came to 0.267 ± 0.0326 E-score.
For CAATCCCG the value was 0.284 ± 0.05 E-score; for AATCTGTA, 0.414 ± 0.00915 E-score; for ATTCCCTA, 0.3669 ± 0.00312 E-score.
The result for AGAATCAT reads 0.359 ± 0.0327 E-score; that for ATATCTGA, 0.399 ± 0.00857 E-score.
Consider AAATCACA, for which the binding signal is 0.349 ± 0.00405 E-score.
CAATCTCG: the binding signal worked out at 0.404 ± 0.00662 E-score.
On to AATCATAC, for which the binding signal came to 0.263 ± 0.039 E-score.
With ATTTGTAC, the binding signal amounted to 0.228 ± 0.0254 E-score.
The result for AGATCGTC reads 0.3356 ± 0.00264 E-score; that for ATATTAGA, 0.212 ± 0.0145 E-score.
The result for AGATCTCA reads 0.413 ± 0.0152 E-score.
The result for AAATATCC reads 0.42 ± 0.011 E-score.
